Screening results (PubChem)
An excerpt weighted towards active compounds, which were near 3.9% of everything screened.
HIF-2a block – HIF-2a reporter inhibitors, primary screen, luminescence, 786-0 RCC cells | 786-0 RCC cells HIF-2a reporter, luciferase luminescence, overnight | inhibition, % at 18.8 µM | 0.72% of 360,000 active | AID 624352, 2012;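 active = inhibition of the luminescence signal of 40% or more relative to plate controls, in a single-dose primary screen at 18.75 µM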
TRAIL sens C8 – viability loss with TRAIL in NB7+C8 cells, primary screen, TRAIL sensitizer project, cell-based, ATPlite luminescence | inhibition (viability loss, TRAIL sensitization), % at 10 µM | 1% of 360,000 active | AID 624354, 2012;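 active = compounds causing at least 50% loss of cell viability in the single-dose screen, relative to plate controls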
TWEAK-Fn14 inh – inhibitors of TWEAK-Fn14 signaling, primary screen, luciferase reporter cells, uHTS; TWEAK-stimulated Fn14 reporter cells, luciferase luminescence, 8 h; inhibition, % at 10 µM; 2% of 360,000 active; AID 1159606, 2016; in the data active = inhibition above about 50%
TROY NFkB inh – inhibitors of TROY-driven NF-kB signaling, primary screen, Q293 LMP1-TROYcd cells, NF-kB luciferase, uHTS | Q293 LMP1-TROYcd NF-kB luciferase reporter, 4 h | inhibition, % at 10 µM | 0.98% of 360,000 active;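 active = compounds whose plate-normalised and pattern-corrected inhibition of the luciferase reporter signal at the single screening dose is 50% or more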
HSP90 refold inh – HSP90 inhibitors, primary screen, cell lysate, luminescence | Rabbit reticulocyte lysate, luciferase refolding luminescence, 3 h | inhibition, % at 5.6 µM | 0.91% of 290,000 active;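 active = inhibition above the screen-wide mean plus 3 SD, computed separately per campaign, cut at about 16% in these data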;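 note: inhibitors lower the luminescence because luciferase stays unfolded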
aSyn 5UTR inh – MLPCN primary screen, SNCA 5' untranslated region. alpha-synuclein 5'UTR reporter, inhibitor activity. inhibition, % (tested at 7.5 µM). 0.82% of 300,000 active; in the data active = inhibition above about 60%;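 note: H4 neuroglioblastoma cells stably carrying SNCA 5'UTR luciferase fusion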
Large screens that a line does not name were inactive.

CCCCc1c(C)c(C#N)c2nc3ccccc3n2c1Cl	aSyn 5UTR inh 109 (no result: HIF-2a block, TRAIL sens C8, TWEAK-Fn14 inh, TROY NFkB inh)
CCN(CC)C(=O)C1=C(C)N(CCC2=CCCCC2)C(=O)C(CC(=O)NCc2ccco2)C1 (stereo not drawn)	none (no result: HSP90 refold inh, aSyn 5UTR inh)
Cc1ccc(N/C(N)=N/c2nc3c(c(=O)[nH]2)CCCC3)c(C)c1	none
Cc1cccc(C(=O)NCC(=O)NC(C)CCc2ccccc2)c1 (stereo not drawn)	none
CCCCC[C@@H](C)N1C[C@H](COCc2ccccc2)Oc2cc(N3CC[C@H](N(C)C)C3)ccc2S1(=O)=O	TRAIL sens C8 69 (no result: HSP90 refold inh, aSyn 5UTR inh)
Cc1ccnc(NC(=O)COc2ccc3c(c2)CCC3)c1	TRAIL sens C8 69.8, TWEAK-Fn14 inh 79.4 (no result: HSP90 refold inh)
COc1cccc(N2C(C(C)=O)=NN(c3ccccc3)C2c2ccc(N3CCOCC3)cc2)c1 (stereo not drawn)	TWEAK-Fn14 inh 55
COc1ccc(C(C(=O)NC2CCCCC2)N(C(=O)CCCC(=O)Nc2ccccn2)c2ccc3c(c2)OCCO3)cc1 (stereo not drawn)	none
Cc1ccc(NC(=O)c2ccccc2)s1	TRAIL sens C8 53.0
C/C(=N\NC(=O)COc1ccc(C(C)(C)C)cc1)c1cc2ccccc2o1	TRAIL sens C8 84
CN1N=C2c3ccccc3CCC2C1c1ccc(F)cc1 (stereo not drawn)	TWEAK-Fn14 inh 53, TROY NFkB inh 60
COc1ccc(-c2ccc3oc(-c4ccsc4)cc(=O)c3c2)cc1F	none (no result: HSP90 refold inh, aSyn 5UTR inh)
Cc1c(C(=O)Nc2cccc([N+](=O)[O-])c2)csc1-c1ccccc1	TRAIL sens C8 57
CC(=O)N1CCN(C(=O)OC2CC3CC2[C@H]2CCCCN2C3=O)CC1 (stereo partly drawn)	none (no result: HSP90 refold inh, aSyn 5UTR inh)
COc1ccc(/C=N/NS(=O)(=O)c2ccc(C)cc2)cc1OC(=O)c1ccccc1	none (no result: aSyn 5UTR inh)
CCCNC(=O)C1(C)CCCN(C(=O)c2cccc(Cl)c2)C1 (stereo not drawn)	none (no result: HSP90 refold inh, aSyn 5UTR inh)
COc1ccccc1-c1noc(CCCC(=O)NC2CCCC2)n1	none
O=C(CC1C(=O)NCCN1Cc1ccccc1)NC1CCCCC1 (stereo not drawn)	none (no result: HSP90 refold inh, aSyn 5UTR inh)
CCOC(=O)c1nnn2c1nc(Nc1cccc(C(F)(F)F)c1)c1ccccc12	TRAIL sens C8 59
CC(=O)NC(c1ccccc1)c1nc(-c2cccc(C#N)c2)cs1 (stereo not drawn)	none (no result: HSP90 refold inh, aSyn 5UTR inh)
c1ccc2cc(Sc3ncnc4c3oc3ccccc34)ccc2c1	none
COc1cccc(Nc2nc(N)nc(CCl)n2)c1	TRAIL sens C8 89
CCN(Cc1ccccc1)C(=O)COC(=O)c1cc(S(=O)(=O)Nc2ccccc2OC)ccc1O	none (no result: HSP90 refold inh, aSyn 5UTR inh)
c1ccc2[nH]c(-c3cnco3)cc2c1	TWEAK-Fn14 inh 64.1, TROY NFkB inh 52.0
CCOC(=O)N1CCC(Nc2c(-c3ccc(C)cc3)c(=O)c2=O)CC1	TRAIL sens C8 60
CN(C)c1ccc(C=C2C=CC=C2)cc1	TWEAK-Fn14 inh 62 (no result: HSP90 refold inh, aSyn 5UTR inh)
O=C(CCS(=O)(=O)c1ccccc1)Nc1cccc(-c2nc3ccccc3s2)c1	TRAIL sens C8 54.4, TWEAK-Fn14 inh 86.8, TROY NFkB inh 57.3
CCN(CC)c1c(C)nc2ccc(C(=O)Nc3cc(-c4ccccc4)ccc3OC)cn12	none (no result: HSP90 refold inh, aSyn 5UTR inh)
COc1ccc(/C=C/C(=O)NC(=S)NNC(=O)c2cccnc2)cc1	none
COc1cc(-c2nc(-c3ccccc3)c(-c3cccs3)[nH]2)cc(OC)c1O	none
CCCC(=O)N(C1CC(C)C(C#N)(C#N)C1(C#N)C#N)N(C)C (stereo not drawn)	HIF-2a block 86
O=C1C=CC(=Nc2ccc3c(c2)Cc2cc(F)ccc2-3)O1	TWEAK-Fn14 inh 56 (no result: HSP90 refold inh, aSyn 5UTR inh)
CCc1cc(C(=O)NNC(=S)NC2CCCCC2)cs1	none
Cc1ccc(-c2nc3ccccc3[nH]2)cc1NC(=S)NC(=O)c1ccccc1Br	TWEAK-Fn14 inh 66.7
NC(=O)c1cc(Br)cc(C2CCCCC2)c1O	aSyn 5UTR inh 87
CC(C)c1ccc(-n2nc3ccc(N)cc3n2)cc1	TRAIL sens C8 68, TWEAK-Fn14 inh 51
CC(=O)c1cc(F)ccc1OCC(=O)Nc1ccc2c(c1)OCO2	TRAIL sens C8 66 (no result: HSP90 refold inh, aSyn 5UTR inh)
C(=C\CSc1nnnn1-c1ccccc1)/CSc1nnnn1-c1ccccc1	none
Cc1cc(C)c(S(C)(=O)=O)c(Oc2ccccc2C)n1	none
CCCCNC(=S)N(CCCO)Cc1cc2cc3c(cc2[nH]c1=O)OCO3	none (no result: HSP90 refold inh, aSyn 5UTR inh)
Cc1cccc2cc(C#N)c(SCC(=O)N3CC(=O)Nc4ccccc43)nc12	aSyn 5UTR inh 110
O=C(CSc1nc2ccccc2s1)NCc1ccc2c(c1)OCO2	TWEAK-Fn14 inh 62
O=C(Nc1cc(Cl)ccc1Oc1ccccc1)c1cnccn1	TWEAK-Fn14 inh 87.6 (no result: TROY NFkB inh)
O=C(COc1cc(F)ccc1[N+](=O)[O-])NCC1CCCO1 (stereo not drawn)	none (no result: HSP90 refold inh, aSyn 5UTR inh)
COc1cc(NC(=S)N2CCCC(CO)C2)cc(OC)c1 (stereo not drawn)	TWEAK-Fn14 inh 62
COc1ccc(-c2nnc(-c3cc4ccccc4oc3=O)o2)cc1	none
O=C(C=Cc1cccc(O)c1)c1ccccc1O	TWEAK-Fn14 inh 65 (no result: HSP90 refold inh, aSyn 5UTR inh)
CCN1/C(=C\C=C(C(C)=O)C(C)=O)Sc2ccccc21	none
CCN(C)C1CN(Cc2cn(Cc3ccc(C(F)(F)F)cc3)nn2)S(=O)(=O)C1 (stereo not drawn)	none (no result: HSP90 refold inh, aSyn 5UTR inh)
COC(=O)c1sc2nc(-c3ccco3)ccc2c1N	TRAIL sens C8 57.2
O=C(CNC(=O)c1cccs1)c1ccc(F)cc1	TWEAK-Fn14 inh 52.0
CN(C)c1cccc(CNC(=O)c2ccc3sc([C@@H]4O[C@H](CO)[C@H](O)[C@H](O)[C@H]4O)nc3c2)c1	none (no result: HSP90 refold inh, aSyn 5UTR inh)
NC(N)=Nc1ccc(C=C2C=Cc3ccccc32)cc1	TRAIL sens C8 87 (no result: HSP90 refold inh, aSyn 5UTR inh)
O=C(N/N=C/c1ccc([N+](=O)[O-])o1)c1cc(-c2cccc(Br)c2)nc2ccccc12	none
CO/N=C/C(NC(=O)c1ccc(C(F)(F)F)cc1)C(=O)OC (stereo not drawn)	none
COc1ccc(C(=O)Nc2ccccc2C(=O)Nc2cccnc2)cc1	TRAIL sens C8 53.0
Cc1cccc(NS(=O)(=O)c2cc(C(=O)OC(C)C(=O)NCc3ccc4c(c3)OCO4)ccc2C)c1 (stereo not drawn)	TWEAK-Fn14 inh 53
O=C(Nc1ccn(CCCNCC2CCCO2)c(=O)n1)OCc1ccccc1 (stereo not drawn)	none (no result: HSP90 refold inh, aSyn 5UTR inh)
Cc1cccc(C)c1NC(=O)C(c1cccc2ccccc12)n1c(=O)c(-c2cc3ccccc3[nH]2)nc2ccccc21 (stereo not drawn)	none (no result: TWEAK-Fn14 inh, TROY NFkB inh, HSP90 refold inh, aSyn 5UTR inh)
